Shown is part of a subset that was picked to be rich in hits.
Pf Dd2 inh – inhibitors of Plasmodium falciparum Dd2 growth; AID 1347417; 4.3% of 120,000 active; Potency, µM (highest dose often 28.9 µM), without a hit: at the highest dose activity, negative = inhibition, usual class: inhibitors; P. falciparum Dd2 growth, SYBR Green, 72 h; active = well fitted inhibition curve with a large enough effect;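 note: plate controls were DMSO vehicle for no effect and reference drug for full effect; nearly all actives have a fitted effect of over 65% in size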
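Infected erythrocytes (Dd2, 0.3% parasitemia, 2.5% hematocrit final) are added to compound in RPMI-1640/Albumax II medium, grown 72 h at 37C in low oxygen, then lysed with saponin/Triton-X containing SYBR Green and read by fluorescence.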
* hit, by the source's call; i = inactive; [ ] = another dose, or the depositor's remark. Potency is the fitted concentration of half-maximal effect.

SMILES	Pf Dd2 inh
CCOC(=O)C1CCCN(C(=O)C2CC(c3ccc(CC)cc3)CN(C(=O)c3ccoc3)C2)C1 (stereo not drawn)	1.12µM*
O=C(Nc1cccc(C(F)(F)F)c1)N[C@H]1CO[C@H]2[C@@H]1OC[C@H]2OC(=O)Nc1ccccc1	-27.4%
COc1cccc(CNC(=O)c2nnn3cc(C)[nH]c(=O)c23)c1	-20.2%
Cc1cccc2sc(N(Cc3cccnc3)C(=O)CCc3ccccc3)nc12	3.98µM*
Cc1ccc(-c2onc(C)c2C)cc1S(=O)(=O)NC1CCCCC1	23.7%
CCCCOc1ccc(-c2nn(-c3ccccc3)cc2C2NC(=O)NC(C)=C2C(=O)OC)cc1 (stereo not drawn)	i
O[C@@H]1C[C@@H](c2nc(Cc3ccc(F)cc3Cl)no2)N(Cc2ccc(OC(F)(F)F)cc2)C1	7.94µM*
CCOc1ccc(N2CC(NC(=O)Cc3cccs3)CC2=O)cc1 (stereo not drawn)	i
COc1ccc(-c2noc(CN3CCCCC3c3cccc(F)c3)n2)c(OC)c1OC (stereo not drawn)	-18.6%
O=C1Nc2ccccc2OCC12CCN([S+](=O)([O-])c1ccccc1)CC2	8.6%
Cc1cc(C)c(NC(=O)COc2ccc3c(C)cc(=O)oc3c2)c(C)c1	i
N#Cc1cccc(NC(=S)N[C@H]2CO[C@H]3[C@@H]2OC[C@@H]3n2nnnc2Oc2ccc3c(c2)OCO3)c1	-28.8%
Cc1ccc(CN2CCC(CNC(=O)NC(C)C)C2)cc1C (stereo not drawn)	8.91µM*
O=C(Nc1ccc(F)c(F)c1)c1cc(S(=O)(=O)N2CCc3ccccc32)ccc1F	10.0%
CC1=NOC2(CCN(Cc3ccc(N(C)C)cc3)CC2)C1	10µM*
CN1CCCCCC(O)c2cc(C(=O)NCCCc3ccccc3)ccc21 (stereo not drawn)	-18.3%
COc1ccc(CNCCN2CCCC2)cc1	-8.9%[44.1 µM]
Cc1ccc(CNC(=O)N2CCC(Oc3ccc(-c4noc(C)n4)cc3)C2)cc1 (stereo not drawn)	i[5.79 µM]
CCOC(=O)c1[nH]c2c(c1Cc1ccccc1C)C(=O)CC(c1ccccc1)C2 (stereo not drawn)	8.91µM*
COc1ccc(CCN2CC(NC(=O)c3csc(C)n3)CC2=O)cc1 (stereo not drawn)	4.0%
CCC[C@H]1CN(S(=O)(=O)c2ccc(CC)s2)C[C@@H]1N	-20.7%
O=C(Cc1ccc(Cl)cc1)N1CCN(c2nnc3ccccn23)CC1	i
CNCC(=O)N1CCCC(c2nnc(CN3CCOCC3)n2C)C1 (stereo not drawn)	1.8%
O=C(c1ccco1)N(Cc1cccnc1)c1nc2c(F)cccc2s1	i
O=C(Cc1ccsc1)N1CC(Oc2ccccc2-c2nc(-c3ccccc3)no2)C1	12.6µM*
SMILES	Pf Dd2 inh
Cc1ccc(-n2nc3n(c2=O)CCN(C(=O)C2CC2)C3)cc1	i
CC(=O)N1CCN(C(=O)C2(C)CCc3cnc(Nc4ccccc4)nc32)CC1 (stereo not drawn)	21.2%[44.1 µM]
Cc1oc2c(c1C(=O)N1CCOCC1)CN(CCC(C)C)CC2	-20.0%
Fc1ccc(CN2CCC3(CC(c4cccc(C(F)(F)F)c4)=NO3)C2)cc1 (stereo not drawn)	10µM*
COc1ccc(CNC(=O)C2(C)CCCCC(=O)N2)cc1OC (stereo not drawn)	i
O=C1CCCCC(CNC(=O)C2(c3ccccc3)CC2)N1 (stereo not drawn)	8.4%
COc1cccc(Cn2cc(C(=O)c3ccc(Cl)cc3)c(=O)c3ccccc32)c1	14.1µM*
Cc1cccc(OCC(=O)N(Cc2ccc(C(C)(C)C)cc2)Cc2ccco2)c1	11.2µM*
CCc1ccc(C(=O)c2cn(CC(=O)Nc3cc(OC)cc(OC)c3)c3ccc(CC)cc3c2=O)cc1	21.6%
Cc1ccc(-c2noc([C@@H]3C[C@@H](O)CN3Cc3ccc(C(=O)O)cc3)n2)cc1F	i
CC(C)=CCN1CC2(CCN(C(=O)c3cc(=O)[nH]c(=O)[nH]3)CC2)CC1=O	i
COC(=O)c1ccccc1NC(=O)CSc1nc(=O)cc(N)n1-c1ccccc1	55.2%
Cc1ccc(C)c(CN2CCC3(CCC(=O)N(CCc4ccncc4)C3)CC2)c1	-19.5%
COc1ccc(C(=O)N2CCCCCCNC(=O)[C@@H]3C[C@@H](c4nc(C(C)C)no4)C[C@@H]32)cc1F	-1.2%
COc1ccc2c(c1)c(CN1CCc3nc(N4CCN(C)CC4)[nH]c(=O)c3CC1)cn2C	-0.4%[5.79 µM]
CCNc1ncnc2sc3c(c12)CCN(C(=O)CCOC)C3	-14.4%
CCNc1ncnc2sc3c(c12)CCN(C(=O)COC)C3	-9.3%
Cc1ccc(-n2ncc(C(=O)Nc3ccc(C)c(F)c3)c2C2CCN(C(=O)OC(C)(C)C)CC2)cc1C	-16.4%
COc1ccccc1C1CNC(=O)c2nc(CCN3CCC(C)CC3)[nH]c2C1 (stereo not drawn)	i
O=C(c1ccc(C(F)(F)F)cc1)N1CCC2(C1)C(=O)N(c1ccccc1)c1ccccc12 (stereo not drawn)	10µM*
CCc1nc2c(c(-c3ccc(Cl)cc3)n1)CCN(C(=O)c1ccccn1)CC2	-3.1%
CNC(=O)N1CCC(C2CCN(S(=O)(=O)c3cnc[nH]3)C2)CC1 (stereo not drawn)	-22.4%
CCN(Cc1ccncc1)C(=O)c1cc(-c2cnn(CC)c2)nc2cc(C)ccc12	-25.6%
CCN1CCCN(C(=O)c2cccnc2)CC12CCOCC2	-5.9%
COC(=O)CNC(=O)c1cc(-c2ccc(Cl)nc2)c2cnn(C)c2n1	17.2%
SMILES	Pf Dd2 inh
COc1cccc([S+](=O)([O-])N2CCc3nc(C4CC4)nc(-c4ccc(Cl)cc4)c3CC2)c1	12.6µM*
Cc1ccsc1CN1CCc2nc(N3CCN(C)CC3)[nH]c(=O)c2CC1	i[5.79 µM]
Cn1ncc(N2CCCC(CC(=O)NC3CCCCC3)C2)cc1=O (stereo not drawn)	22.7%
CC(C)CC(=O)N1CC[C@H]2COC(=O)N2c2cc(F)ccc2C1	-11.3%[44.1 µM]
O[C@H]1[C@H](NCc2ccc(-c3ccccc3)cc2)[C@H]2CO[C@H](O2)[C@@H]1Sc1ccccc1	-28.9%[44.1 µM]
CN(C)[C@@H]1CO[C@H](CNS(C)(=O)=O)[C@H]1O	16.6%[44.1 µM]
CCC(NC(=O)C1CCCN(c2cnc3nccnc3c2)C1)c1ccc(OC)cc1 (stereo not drawn)	-1.3%
CCc1ccccc1NC(=O)c1sc2nc(C)cc(COC)c2c1N	-9.4%
CCOC(=O)C1CCN(C(=O)Cc2cccn2-c2cccc(Cl)c2)CC1	-15.7%
O=C(O)C1CC2(CCN(C(=O)Cc3ccc4c(c3)OCO4)CC2)CN1 (stereo not drawn)	-9.7%
Cc1cccc(NC(=O)c2ccc(Cn3nc(N4CCN(c5ccccc5)CC4)ccc3=O)o2)c1C	11.2µM*
NC(=O)[C@@H](Cc1c[nH]c2ccccc12)NC(=O)[C@@H]1C[C@@H](NS(=O)(=O)c2cccs2)CCN1C(=O)CSCC(=O)O	-3.5%
COCCN1C(=O)[C@@H]2C[C@@H](CN2C(=O)Cc2ccccc2)Oc2ccccc21	14.7%[44.1 µM]

Screening results as filed in PubChem.
